Experimental data from PubChem BioAssay AID430 (Sanford-Burnham Center for Chemical Genomics, 2006).
The campaign covered roughly 63,000 compounds. About 1,100 (1.7%) were called active. No stated cut-off is given here; in the data, active means cytotoxicity above about 50%; inactive means the rest. The entries come from a sample that favours actives as a whole. Measured potencies and affinities stand elsewhere.

Assay: cytotoxicity in HPDE-C7 cells, cell-based, fluorescence, HTS (AID 430);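 further: cells exposed to compound for 48 hours before viability readout; 0% = vehicle and 100% = reference cytotoxic drug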
Details: HPDE-C7 pancreatic duct cells viability, at 10 µM, hits give high values

| Compound | cytotoxicity |
| --- | --- |
| CC(=O)c1cccc(S(=O)(=O)NCC(c2ccco2)N2CCCCC2)c1 (stereo not drawn) | 1% (inactive) |
| Cc1ccc(S(=O)(=O)c2cc3c(=O)n4ccccc4nc3n(Cc3ccco3)c2=N)cc1 | 21.9% (inactive) |
| CCS(=O)(=O)Nc1ccc(Cc2ccncc2)cc1 | -12.1% (inactive) |
| N#C/C(C(=O)c1ccccc1)=C1/CCCN1 | 10.8% (inactive) |
| Cn1c(C(=O)OCC(=O)NCc2cccs2)cc2sccc21 | 9.4% (inactive) |
| COc1ccccc1NC(=O)N(Cc1ccco1)Cc1cc2cc(C)cc(C)c2[nH]c1=O | 59.5% (active) |
| CCOC(=O)CCn1c(CC(=O)OCC)nc2ccccc21 | -8.6% (inactive) |
| CCN(CC)C(=O)N1CCC(NC(=O)Cc2ccccc2)CC1 | -6.6% (inactive) |
| CCOC(=O)Cn1c(=O)oc2cc(S(=O)(=O)N3CCCc4ccccc43)ccc21 | 3.6% (inactive) |
| Cc1cccc(Nc2nc(N)nc(CN3CCN(c4ccccc4)CC3)n2)c1 | -13.2% (inactive) |
| CC(C)c1nnc(NC(=O)CSc2nc3ccccc3s2)s1 | -8.4% (inactive) |
| O=C(Nc1cccc(C(F)(F)F)c1)c1cccnc1N1CCN(CCO)CC1 | -10.8% (inactive) |
| CC1CCCN(S(=O)(=O)c2ccc(C(=O)Nc3nnc(-c4ccccc4Cl)o3)cc2)C1 (stereo not drawn) | 60.8% (active) |
| Cc1ccc(-n2c(SCC(N)=O)nnc2-c2cccnc2)c(C)c1 | -1.8% (inactive) |
| Cc1cc(C)c2nc(NC3=NCN(CCN4CCOCC4)CN3)nc(C)c2c1 | -7.5% (inactive) |
| Cc1ccc2[nH]c(=O)c(CN(Cc3ccccc3)Cc3nnnn3C3CCCC3)cc2c1 | 39.3% (inactive) |
| O=C(CSc1nnc(-c2c[nH]c3ccccc23)o1)N(Cc1ccccc1)c1ccc(F)cc1 | 53.6% (active) |
| CCOC(=O)c1sc(NC(=O)CSc2ncn(-c3ccccc3)n2)nc1C | 70.4% (active) |
| CCC(Sc1nc2cc3c(cc2c(=O)n1Cc1ccco1)OCO3)C(=O)Nc1ccccc1OC (stereo not drawn) | -11.3% (inactive) |
| COc1ccc(Br)cc1C(=O)Nc1cccc(NC(=O)c2ccco2)c1 | 42.6% (inactive) |
| CCOc1cccc(C(=O)Nc2cccc(-c3nc4ncccc4o3)c2C)c1 | 4.2% (inactive) |
| CCC1Oc2ccccc2N(CC(=O)NCCC2=CCCCC2)C1=O (stereo not drawn) | 0.8% (inactive) |
| O=C(NCc1ccco1)C(c1ccncc1)N(CCC1=CCCCC1)C(=O)Cn1nnc2ccccc21 (stereo not drawn) | 1.6% (inactive) |
| CC(C)c1nc(N2CCN(C(=O)c3ccco3)CC2)c2c3c(sc2n1)CCCC3 | -21.7% (inactive) |
| N#Cc1c(NCCO)nc(NCc2ccccc2)c2c1CCN(Cc1ccccc1)C2 | 34.2% (inactive) |
| Cc1c(C(=O)OCC2CCCO2)[nH]c2c1C(=O)CC(c1ccco1)C2 (stereo not drawn) | 62.4% (active) |
| CC(Oc1ccc(Cl)cc1Cl)C(=O)NCCCn1ccnc1 (stereo not drawn) | -1.6% (inactive) |
| COc1ccc(C(=O)c2coc3ccc(O)c(CN4CCCCC4)c23)cc1 | 14.9% (inactive) |
